The nature of assay [1]: NCI Yeast Anticancer Drug Screen. Data for the rad50 strain (AID 155).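 Also: 0% = growth of vehicle-only cultures of the same strain.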 To be noted: S. cerevisiae rad50 strain growth inhibition; at 50.0 µM; hits give high values. A digest of the protocol: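 Vehicle-treated cultures provide the reference for the growth inhibition reported for compound-exposed, repair-deficient yeast.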
Assay [2] can be described thus: NCI Yeast Anticancer Drug Screen. Data for the mec2-1 strain (AID 157). To be noted: S. cerevisiae mec2-1 strain, at 50.0 µM, hits give high values. The method, boiled down: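 Each compound was tested on mec2-1 yeast, a strain altered in DNA damage repair or cell cycle control. Growth inhibition is reported relative to vehicle.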
The nature of assay [3]: NCI Yeast Anticancer Drug Screen. Data for the sgs1 mgt1 strain (AID 161).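 Also: 0% = growth of cultures given vehicle only.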 The conditions noted are these: S. cerevisiae sgs1 mgt1 strain, at 50.0 µM, hits give high values. A digest of the protocol: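 Genetically altered yeast, compound exposure, growth inhibition relative to vehicle.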
The nature of assay [4]: NCI Yeast Anticancer Drug Screen. Data for the cln2 rad14 strain (AID 165).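 Also: 0% = growth equal to vehicle treated cultures.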 To be noted: S. cerevisiae cln2 rad14 strain, at 50.0 µM, hits give high values. A digest of the protocol:
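Test compounds were added to cln2 rad14 yeast cultures; inhibition of growth was then determined by comparison with vehicle treatment.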

Assay [5] in a line: NCI Yeast Anticancer Drug Screen. Data for the bub3 strain (AID 167). The conditions noted are these: S. cerevisiae bub3 mutant strain, at 50.0 µM, hits give high values. The method, boiled down: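 Mutant yeast screening strain plus compound; vehicle-treated cultures serve as the 0% inhibition reference.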
Assay [6] is described as follows: NCI Yeast Anticancer Drug Screen. Data for the mlh1 rad18 strain (AID 175). The conditions noted are these: S. cerevisiae mlh1 rad18 strain growth inhibition; at 50.0 µM; hits give high values. A digest of the protocol:
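Inhibition values reflect reduced growth of mutant yeast versus vehicle-treated controls following compound exposure; the mutations affect DNA damage repair.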

About 79,000 compounds went through this panel and 15% of them were active in at least one assay; those are over-represented in the sample as a whole. Unmarked numbers belong to inactive results. Activity calls are given as the source filed them. Rule as the data show it: active = growth inhibition above about 70%; inactive = the rest.

This note sets out measurements from PubChem BioAssay (NCI).

For the compound `COC(=O)c1cc2c(n1S(=O)(=O)c1ccc(C)cc1)C(=O)C(=O)c1[nH]cc(C(=O)OCc3ccccc3)c1-2`, the growth inhibition in assay [1] was 0.6%; in assay [2], 3.7%; in assay [3] it was 20.6%; in assay [4], 8.9%; in assay [5], 14%; in assay [6] it was 13.5%.
In the case of `Cc1ccc2nccc(C)c2c1`, the growth inhibition in assay [1] is -27.8%; in assay [2], -45.1%; in assay [3], -19.6%; in assay [4], -14.7%; in assay [5] it was -27.6%; in assay [6], -7.8%.
For `O=S(=O)(c1ccc(Nc2nnc(-c3ccccc3)s2)cc1)N1CCCCC1`, the growth inhibition was -4% in assay [1]; 12.8% in assay [2]; 42.3% in assay [3]; -23.1% in assay [4]; 40.9% in assay [5]; 5.65% in assay [6].
In the case of `CC(=O)C(CCN(C)C)(c1ccccc1)C1CCCCC1` (stereo unspecified), the growth inhibition was -12.2% in assay [1]; -15.2% in assay [2]; -2.85% in assay [3]; -6.65% in assay [4]; -10.5% in assay [5]; -3.6% in assay [6].
Regarding `C/C=C(\C)c1cc(O)c(C)c2c1Oc1cc(O)c(Cl)c(C)c1C(=O)O2`, the growth inhibition in assay [1] is 92.5% (active); in assay [2], 94.8% (active); in assay [3], 93.9% (active); in assay [4], 92.3% (active); in assay [5], 93.5% (active); in assay [6], 92.5% (active).
As to `CCCCCCCCC/C=C1\CCC(CN2CCOCC2)C1=O` (stereo unspecified), the growth inhibition in assay [1] was 89% (active); in assay [2], 92.8% (active); in assay [3] it was 90.3% (active); in assay [4], 89.6% (active); in assay [5], 88.8% (active); in assay [6], 88% (active).
On to `N=C(N)c1cccc(NC(=O)CCc2ccccc2)c1`, for which the growth inhibition is -7.3% in assay [1]; -14.6% in assay [2]; -17.8% in assay [3]; -29.1% in assay [4]; 0.95% in assay [5]; 1.9% in assay [6].
As for `C=CCOC(=O)CCC(CCC(=O)OCC=C)C(C)=O`, the growth inhibition in assay [1] is -25.4%; in assay [2] it was -19.4%; in assay [3], 0.55%; in assay [4] it was -9.6%; in assay [5], 4.1%; in assay [6] it was -11.5%.
For `O=C(Nc1cc2c(cc1[N+](=O)[O-])-c1c(F)cccc1C2)C(F)(F)F`, the growth inhibition in assay [1] is 9.8%; in assay [2] it was 1.4%; in assay [3], 8.25%; in assay [4] it was -14.2%; in assay [5], 4.9%; in assay [6] it was 2.15%.
As for `Cc1cccc(Cl)c1NC1=NCCN1C(=O)CC(=O)c1ccccc1`, the growth inhibition was 54.1% in assay [1]; -9.2% in assay [2]; 1.1% in assay [3]; 12.8% in assay [4]; 2.05% in assay [5]; 32.7% in assay [6].
For `CCSc1nc(N)c2c(-c3ccc(OC)c(OC)c3)c3c(nc2n1)CCCC3`, the growth inhibition in assay [1] is -32.6%; in assay [2], -17.2%; in assay [3], -39.5%; in assay [4] it was -3.35%; in assay [5] it was -15.8%; in assay [6], -25.4%.
For the compound `O=c1[nH]cnc2ccccc12`, the growth inhibition in assay [1] was 39%; in assay [2], -1.55%; in assay [3] it was 0.2%; in assay [4], -7.3%; in assay [5] it was 16.6%; in assay [6] it was 14.7%.
For `COC(=O)C(Cc1ccccc1)NCCN` (stereo unspecified), the growth inhibition was -0.1% in assay [1]; 7.4% in assay [2]; -3.9% in assay [3]; -17% in assay [4]; -5.95% in assay [5]; 2.1% in assay [6].
In the case of `CCOC(=O)C(=O)C1CCCC(C)C1=O` (stereo unspecified), the growth inhibition in assay [1] was 16%; in assay [2] it was 11.8%; in assay [3], -16.6%; in assay [4], -43.1%; in assay [5], 10.8%; in assay [6], 1.05%.
Turning to `Nc1nc(-c2ccccc2)c(N=Nc2cc(Cl)ccc2Cl)s1`, the growth inhibition in assay [1] is 4.5%; in assay [2], 1%; in assay [3], -2.3%; in assay [4] it was -5.05%; in assay [5], 8.2%; in assay [6], -2.1%.
In the case of `CCCCN1C(=O)C(CC(=O)OCC)SC1=S` (stereo unspecified), the growth inhibition in assay [1] is -8.35%; in assay [2], -28.7%; in assay [3], -19.9%; in assay [4], -7.8%; in assay [5], -18.2%; in assay [6], -14.3%.
For the compound `CCOC(=O)C(C)(C)C(O)C(C)C` (stereo unspecified), the growth inhibition in assay [1] was 20.7%; in assay [2] it was -18.8%; in assay [3], -15.2%; in assay [4] it was 48.4%; in assay [5] it was -12.7%; in assay [6], 3.95%.
On to `Nc1nc(N)c(Nc2ccc(Cl)cc2)c(Cl)n1`, for which the growth inhibition in assay [1] was 50%; in assay [2], 29.2%; in assay [3] it was 66.3%; in assay [4] it was 35.2%; in assay [5] it was 40.9%; in assay [6], 50.5%.
In the case of `CCOC(=O)C1CCCCC1C(=O)OCC` (stereo unspecified), the growth inhibition in assay [1] is -1.7%; in assay [2], -15.8%; in assay [3], -7.3%; in assay [4], -3.55%; in assay [5], -28.1%; in assay [6], -26.9%.
Consider `O=C(CCCn1ccnc1[N+](=O)[O-])NCCn1cncc1[N+](=O)[O-]`, for which the growth inhibition in assay [1] is 0.65%; in assay [2] it was -8.2%; in assay [3], 5.9%; in assay [4], 7.6%; in assay [5] it was 0.25%; in assay [6], -9.9%.
For `O=C1c2ccccc2-c2cc(Br)c(NC(=O)C3CCCCC3C(=O)O)cc21` (stereo unspecified), the growth inhibition was 0.2% in assay [1]; 3.55% in assay [2]; 20.6% in assay [3]; 25.8% in assay [4]; -1.2% in assay [5]; 3.6% in assay [6].
